# Experimental data as given in the supplement of paper PMC8728848.
# The full list was thinned out, with the strongest signals kept by preference.
# B1: RetS (Pseudomonas aeruginosa), Q9HUV7 (protein)
# chain: MVRLRIAIGLLVSFLLLLLGPMSPAVADDAGVSSVPLQTTATTPSANQNWRLLRDESAQLRIADVLQRKEQFRPLAKRSFIFPASPQAVWLQVQLPAQKVPSWLWIFAPRVQYLDYYLVQDGQLVRDQHTGESRPFQERPLPSRSYLFSLPVDGKPMTLYVRMTSNHPLMAWFDQIDEAGLVGLEKPAYAFGMLLGGMLLLLMYNLIRFAYSRSASSLWLAAVHAALAVCAAANLGLVAFWLPGLKFNQSLTADLGALGAAVSLLWFACSFFRGTAESRLNRLLQGEALLILAVGAIIAFTQQLWFSWLIYLLVILSSLSVPLIAAWHWYRGYQPARLIVAGMIVFNAGFMVFLPVLFGTKQLDPGWLVLGVFSFATLAGLVLSVSLTERQRLIQQLNLQQRTSEAAHTAELQTKAEFLAKISHEIRTPMNGVLGMTELLLGTPLSAKQRDYVQTIHSAGNELLTLINEILDISKLESGQIELDEVQFDLNALIEDCLDIFRVKAEQQRIELISFTQPQVPRVIGGDPTRLRQVVLSLLDNAFKQTEEGEILLVVALDDQGETPRLRIAVQDSGHPFDAKEREALLTAELHSGDFLSASKLGSHLGLIIARQLVRLMGGEFGIQSGSSQGTTLSLTLPLDPQQLENPTADLDGPLQGARLLVVDDNETCRKVLVQQCSGWGLNVSAVSSGKEALAQLRTKAHLREYFDVVLLDQDMPGMTGMQLAAKIKEDPNLNHDILLIMLTGISNAPSKIIARNAGIKRILAKPVAGYTLKATLADELAQRGVSGVTNYLQPAKEAQAPSLPSDFRILVAEDNSISTKVIRGMLNKLNLQPDTASNGQEALSAMKATQYDLVLMDCEMPVLDGFSATEQLRAWEAHEQRPHTPVVALTAHILSEHKERARLVGMDGHMAKPVELSQLRELIAYWVGERDRRRQGDALPS
# Legend:
# Assay in all cases: glycan array binding signal (z-score within array); higher = stronger binding
# Conditions in all cases: glycan notation: IUPAC condensed, linker removed
# Fuc(a1-2)Gal = molecular target: Fuc(a1-2)Gal
# How it was run: (§1)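 The binding signal is a Z-score computed within each array and averaged over linkers. Arrays of the same protein sequence at different concentrations or buffers were also averaged together. Data originate from 3228 arrays in the Consortium for Functional Glycomics database, kept only where the protein sequence was available.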
# [1] = molecular target: Fuc(a1-2)Gal(b1-4)GlcNAc(b1-3)[Fuc(a1-2)Gal(b1-4)GlcNAc(b1-6)]GalNAc
# How it was run: as §1
# [2] = molecular target: Fuc(a1-2)Gal(b1-4)[Fuc(a1-3)]GlcNAc(b1-3)GalNAc
# How it was run: as §1
# [3] = molecular target: Fuc(a1-2)[Gal(a1-3)]Gal(b1-3)GlcNAc(b1-2)Man(a1-3)[Fuc(a1-2)[Gal(a1-3)]Gal(b1-3)GlcNAc(b1-2)Man(a1-6)]Man(b1-4)GlcNAc(b1-4)[Fuc(a1-6)]GlcNAc
# How it was run: as §1
# [4] = molecular target: Fuc(a1-2)[GalNAc(a1-3)]Gal(b1-3)GalNAc(a1-3)[Fuc(a1-2)]Gal(b1-4)GlcNAc
# How it was run: as §1
# [5] = molecular target: Fuc(a1-3)[Gal(b1-4)]GlcNAc(b1-4)Gal(b1-4)[Fuc(a1-3)]GlcNAc(b1-4)Gal(b1-4)[Fuc(a1-3)]GlcNAc
# How it was run: as §1
# [6] = molecular target: Gal(a1-4)Gal(b1-3)GlcNAc(b1-2)Man(a1-3)[Gal(a1-4)Gal(b1-3)GlcNAc(b1-2)Man(a1-6)]Man(b1-4)GlcNAc(b1-4)GlcNAc
# How it was run: as §1
# Gal(a1-4)Gal(b1-4)Glc = molecular target: Gal(a1-4)Gal(b1-4)Glc
# How it was run: as §1
# [7] = molecular target: Gal(a1-4)Gal(b1-4)GlcNAc(b1-2)Man(a1-3)[Gal(a1-4)Gal(b1-4)GlcNAc(b1-2)Man(a1-6)]Man(b1-4)GlcNAc(b1-4)GlcNAc
# How it was run: as §1
# [8] = molecular target: Gal(b1-3)[Fuc(a1-4)]GlcNAc(b1-2)Man(a1-3)[Gal(b1-3)[Fuc(a1-4)]GlcNAc(b1-2)Man(a1-6)]Man(b1-4)GlcNAc(b1-4)[Fuc(a1-6)]GlcNAc
# How it was run: as §1
# [9] = molecular target: Gal(b1-3)[Fuc(a1-4)]GlcNAc(b1-3)Gal(b1-4)GlcNAc
# How it was run: as §1
# Gal(b1-4)Gal = molecular target: Gal(b1-4)Gal
# How it was run: as §1
# [10] = molecular target: Gal(b1-4)GlcNAc(b1-2)[Gal(b1-4)GlcNAc(b1-4)]Man(a1-3)[Gal(b1-4)GlcNAc(b1-2)[Gal(b1-4)GlcNAc(b1-6)]Man(a1-6)]Man(b1-4)GlcNAc(b1-4)GlcNAc
# How it was run: as §1
# [11] = molecular target: Gal(b1-4)GlcNAc(b1-3)[Gal(b1-4)GlcNAc(b1-6)]Gal(b1-4)GlcNAc
# How it was run: as §1
# [12] = molecular target: GalNAc(a1-3)Fuc(a1-2)Gal(b1-4)GlcNAc(b1-3)[GalNAc(a1-3)Fuc(a1-2)Gal(b1-4)GlcNAc(b1-6)]GalNAc
# How it was run: as §1
# GalNAc(a1-3)GalNAc = molecular target: GalNAc(a1-3)GalNAc
# How it was run: as §1
# GalNAc(b1-3)Gal = molecular target: GalNAc(b1-3)Gal
# How it was run: as §1
# [13] = molecular target: Glc(a1-4)Glc(a1-4)Glc(a1-4)Glc
# How it was run: as §1
# [14] = molecular target: Glc(a1-6)Glc(a1-6)Glc(a1-6)Glc
# How it was run: as §1
# [15] = molecular target: GlcNAc(a1-4)Gal(b1-4)GlcNAc(b1-3)Gal(b1-4)Glc
# How it was run: as §1
# [16] = molecular target: GlcNAc(a1-4)Gal(b1-4)GlcNAc(b1-3)Gal(b1-4)GlcNAc
# How it was run: as §1
# [17] = molecular target: GlcNAc(a1-4)Gal(b1-4)GlcNAc(b1-3)Gal(b1-4)[Fuc(a1-3)]GlcNAc(b1-3)Gal(b1-4)[Fuc(a1-3)]GlcNAc
# How it was run: as §1
# [18] = molecular target: GlcNAc(b1-2)Gal(b1-3)GalNAc
# How it was run: as §1
# [19] = molecular target: GlcNAc(b1-2)Man(a1-3)[GlcNAc(b1-2)Man(a1-6)]Man(b1-4)GlcNAc(b1-4)GlcNAc
# How it was run: as §1
# [20] = molecular target: GlcNAc(b1-2)[GlcNAc(b1-4)]Man(a1-3)[GlcNAc(b1-2)Man(a1-6)]Man(b1-4)GlcNAc(b1-4)GlcNAc
# How it was run: as §1
# GlcNAc(b1-3)Gal(b1-4)Glc = molecular target: GlcNAc(b1-3)Gal(b1-4)Glc
# How it was run: as §1
# GlcNAc(b1-3)GalNAc = molecular target: GlcNAc(b1-3)GalNAc
# How it was run: as §1
# [21] = molecular target: GlcNAc(b1-4)GlcNAc(b1-4)GlcNAc(b1-4)GlcNAc(b1-4)GlcNAc(b1-4)GlcNAc
# How it was run: as §1
# Man(a1-2)Man(a1-3)Man = molecular target: Man(a1-2)Man(a1-3)Man
# How it was run: as §1
# [22] = molecular target: Man(a1-2)Man(a1-3)[Man(a1-6)]Man(a1-6)[Man(a1-2)Man(a1-3)]Man(b1-4)GlcNAc(b1-4)GlcNAc
# How it was run: as §1
binder,measurement,setting,value
B1,glycan array binding signal (z-score),Fuc(a1-2)Gal,1.84
same,glycan array binding signal (z-score),[1],0.163
same,glycan array binding signal (z-score),[2],1.16
same,glycan array binding signal (z-score),[3],2.79
same,glycan array binding signal (z-score),[4],0.731
same,glycan array binding signal (z-score),[5],-0.414
same,glycan array binding signal (z-score),[6],5.23
same,glycan array binding signal (z-score),Gal(a1-4)Gal(b1-4)Glc,-0.16
same,glycan array binding signal (z-score),[7],3.05
same,glycan array binding signal (z-score),[8],-0.397
same,glycan array binding signal (z-score),[9],0.071
same,glycan array binding signal (z-score),Gal(b1-4)Gal,3.18
same,glycan array binding signal (z-score),[10],0.39
same,glycan array binding signal (z-score),[11],-1.17
same,glycan array binding signal (z-score),[12],1.02
same,glycan array binding signal (z-score),GalNAc(a1-3)GalNAc,-0.917
same,glycan array binding signal (z-score),GalNAc(b1-3)Gal,-0.593
same,glycan array binding signal (z-score),[13],-0.095
same,glycan array binding signal (z-score),[14],-0.394
same,glycan array binding signal (z-score),[15],0.236
same,glycan array binding signal (z-score),[16],6.62
same,glycan array binding signal (z-score),[17],4.27
same,glycan array binding signal (z-score),[18],-0.622
same,glycan array binding signal (z-score),[19],0.152
same,glycan array binding signal (z-score),[20],-0.599
same,glycan array binding signal (z-score),GlcNAc(b1-3)Gal(b1-4)Glc,2.75
same,glycan array binding signal (z-score),GlcNAc(b1-3)GalNAc,-0.143
same,glycan array binding signal (z-score),[21],0.22
same,glycan array binding signal (z-score),Man(a1-2)Man(a1-3)Man,-1.17
same,glycan array binding signal (z-score),[22],0.409
